Measurements as given in PubChem BioAssay (Tox21).
“And” between values parts separate entries of the source, which are not always exact repeats. Equal values may be shown once. Records with an inconclusive call do not appear. Some structures have more than one record in an assay (separate samples or runs), and their calls can disagree. The source made the active and inactive calls. Unless noted, calls come from the whole dose curve; as a rule, active = well fitted curve in the direction sought with a large enough effect in the repeat runs; inconclusive = weak or mixed curves; inactive = no such curve, though single readings can be large; an effect the other way counts as inactive or inconclusive.

Experiments:
[1] = qHTS RealTime-Glo MT Cell Viability Assay in HEK293 cells - 24 hour (AID 1224886); note: top concentration of the series differs between compounds; nearly all actives have a fitted effect of over 50% in size
Outline: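 Homogeneous bioluminescent viability format in HEK293 cells (600 cells/well). Following 5 h at 37 C/5% CO2, 23 nL compound was pintooled; the signal was measured repeatedly during 40 h incubation.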

[2] = qHTS RealTime-Glo MT Cell Viability Assay in HEK293 cells - 8 hour (AID 1224887); note: top concentration of the series differs between compounds; nearly all actives have a fitted effect of over 50% in size
Outline: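 HEK293 cells mixed with RealTime-Glo reagents (NanoLuc plus cell-permeant prosubstrate) at 600 cells/well, preincubated 5 h at 37 C/5% CO2, then given 23 nL compound in DMSO. Nonlytic luminescence from viable cells was read at 0, 8, 16, 24, 32 and 40 h.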

[3] = A CellTox Green Cytotoxicity Assay to monitor cytotoxicity in HEK293 cells - 16 hour (AID 1224888); note: nearly all actives have a fitted effect of over 35% in size
Outline: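 HEK293 cells premixed with CellTox Green dye were seeded at 600 cells/well and left 5 h at 37 C/5% CO2 before pin transfer of 23 nL compound in DMSO. Fluorescence from dye bound to dead-cell DNA was read during 40 h treatment.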

[4] = qHTS RealTime-Glo MT Cell Viability Assay in HepG2 cells - 0 hour (AID 1224889); note: nearly all actives have a fitted effect of over 50% in size
Outline: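 Cell number in HepG2 cultures estimated from NanoLuc luminescence generated by metabolic reduction of a prosubstrate by living cells. The homogeneous, nonlytic format allowed repeated reads at 0, 8, 16, 24, 32 and 40 h of compound exposure.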

[5] = A CellTox Green Cytotoxicity Assay to monitor cytotoxicity in HepG2 cells - 8 hour (AID 1224890); note: nearly all actives have a fitted effect of over 45% in size
Outline: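 HepG2 cells were seeded together with the CellTox Green dye at 600 cells/well, left 5 h at 37 C/5% CO2, then given compounds in DMSO. Fluorescence from dye bound to dead-cell DNA was read repeatedly over 40 h of treatment at 37 C.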

[6] = qHTS assay to identify small molecule antagonists of the estrogen receptor alpha (ER-alpha) signaling pathway using the BG1 cell line in the presence of 0.1 nM 17-beta-estradiol - cell viability counter screen (AID 1259241); note: nearly all actives have a fitted effect of over 40% in size
Outline: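 Estradiol-stimulated (0.1 nM) VM7Luc4E2 cells exposed to compounds 22 hr; viability measured by fluorescence of cleaved CellTiter-Fluor substrate after 30 min.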

[7] = qHTS assay to identify small molecule antagonists of the androgen receptor (AR) signaling pathway using the MDA cell line in the presence of 0.5 nM R1881 - cell viability counter screen (AID 1259242); note: nearly all actives have a fitted effect of over 45% in size
Outline: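 MDA-kb2 cells (human breast carcinoma, stably carrying MMTV-luciferase reporter) were exposed to compounds with 0.5 nM R1881 (final) for 16 hr at 37C, 0% CO2; viability then read as live-cell protease fluorescence (CellTiter-Fluor, 30 min) in the same wells.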

[8] = qHTS assay to identify small molecule HDAC inhibitors (AID 1259364); note: top concentration of the series differs between compounds; nearly all actives have a fitted effect of over 45% in size
Outline: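 Wild-type HCT-116 cells were plated overnight, exposed to compounds for 2 h at 37 °C, then given HDAC-Glo class I/II luminogenic reagent for 30 min at room temperature before luminescence was read.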

[9] = qHTS assay to identify small molecule HDAC inhibitors - cell viability counter screen (AID 1259365); note: series mostly up to about 92 µM; nearly all actives have a fitted effect of over 50% in size
Outline: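 After overnight seeding at 1,500 cells per well, wild-type HCT-116 cultures took up compounds in DMSO for 2hr at 37 C. Viable cell content came from luminescence with CellTiter-Glo.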

[10] = qHTS assay to identify small molecule agonists of the sonic hedgehog signaling (Shh) pathway - cell viability counter screen (AID 1259366); note: nearly all actives have a fitted effect of over 50% in size; note: potency is the fitted concentration of half-maximal effect
Outline: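 Same-well cytotoxicity read. Gli1-Luc reporter 3T3 cells; compounds 24hr, 37C/5% CO2; CellTiter-Fluor fluorescence.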

[11] = qHTS assay to identify small molecule antagonists of the sonic hedgehog signaling (Shh) pathway - cell viability counter screen (AID 1259367); note: nearly all actives have a fitted effect of over 55% in size; note: potency is the fitted concentration of half-maximal effect
Outline: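 NIH/3T3-derived Gli1-Luc reporter cells, 2,000/well, plated 4 hr before compound addition, then stimulated with conditioned medium for 24 hr at 37C. Viability measured in the same wells by CellTiter-Fluor fluorescence, reagent added at 23 hr for 1 hr.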

[12] = qHTS assay to identify small molecule antagonists of the sonic hedgehog signaling (Shh) pathway (AID 1259369; calls by dose curve; note: nearly all actives have a fitted effect of over 45% in size; note: potency is the fitted concentration of half-maximal effect)
Outline: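 NIH/3T3-derived 3T3Gli1-Luc cells with stably integrated Gli1-Luc reporter were preincubated 4hr at 37 C, then given compounds in DMSO plus Shh conditioned medium and incubated 24hr. Firefly luciferase luminescence read after 30min reagent at room temperature.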

[13] = qHTS assay to identify small molecule agonists of the androgen receptor (AR) signaling pathway in the presence of an antagonist - cell viability counter screen (AID 1259379); note: series mostly up to about 92 µM; nearly all actives have a fitted effect of over 25% in size
Outline: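 MDA-kb2 human breast carcinoma cells (stable MMTV-luciferase, AR/GR responsive) were seeded 3,000 cells/well, pre-incubated 5 hr at 37C without CO2, then given 3.0uM nilutamide and compounds at 15 concentrations for 16 hr. Viability was read by CellTiter-Fluor fluorescence.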

[14] = qHTS assay to identify small molecule agonists of the estrogen receptor beta (ER-beta) signaling pathway - cell viability counter screen (AID 1259380); note: nearly all actives have a fitted effect of over 30% in size; note: potency is the fitted concentration of half-maximal effect
Outline: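 ER-beta-UAS-bla HEK293T cells in medium with 2% charcoal-stripped FBS were preincubated 6 hr at 37C, dosed with compound in DMSO for 16 hr, then after the bla read, CellTiter-Glo was added for 30 min at room temperature; luminescence recorded.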

[15] = qHTS assay to identify small molecule agonists of the sonic hedgehog signaling (Shh) pathway (AID 1259368; calls by dose curve; note: series mostly up to about 92 µM; nearly all actives have a fitted effect of over 15% in size)
Outline: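 NIH/3T3-derived 3T3Gli1-Luc cells carrying a stably integrated Gli1 response element–firefly luciferase reporter were plated, left 4 hr at 37 C, then given compounds in DMSO for 24 hr. Luminescence was read 30 min after adding luciferase reagent.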

[16] = biological target: Estrogen receptor (Homo sapiens) (UniProt P03372); test: qHTS assay to identify small molecule antagonists of the estrogen receptor alpha (ER-alpha) signaling pathway using the BG1 cell line in the presence of 0.1 nM 17-beta-estradiol (AID 1259244); note: nearly all actives have a fitted effect of over 50% in size
Chain of Estrogen receptor (Homo sapiens) (P03372 whole entry, looked up): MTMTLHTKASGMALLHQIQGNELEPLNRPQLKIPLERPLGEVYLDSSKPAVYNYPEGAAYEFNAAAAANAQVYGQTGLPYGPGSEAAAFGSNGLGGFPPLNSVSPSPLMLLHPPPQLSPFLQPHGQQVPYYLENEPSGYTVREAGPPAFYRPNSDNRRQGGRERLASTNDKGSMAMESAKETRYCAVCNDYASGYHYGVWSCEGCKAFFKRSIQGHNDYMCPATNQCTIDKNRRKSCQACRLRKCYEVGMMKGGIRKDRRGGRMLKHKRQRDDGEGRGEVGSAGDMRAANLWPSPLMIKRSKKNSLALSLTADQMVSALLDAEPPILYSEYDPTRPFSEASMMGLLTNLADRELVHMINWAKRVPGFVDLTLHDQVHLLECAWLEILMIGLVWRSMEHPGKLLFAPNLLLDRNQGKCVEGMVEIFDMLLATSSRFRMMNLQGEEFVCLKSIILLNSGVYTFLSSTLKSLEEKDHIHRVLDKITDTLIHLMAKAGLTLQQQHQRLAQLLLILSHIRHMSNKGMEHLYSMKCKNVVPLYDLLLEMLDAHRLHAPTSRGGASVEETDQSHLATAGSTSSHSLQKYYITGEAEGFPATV
Outline: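 VM7Luc4E2 cells (endogenous full-length ER-alpha, stable 4xERE-luciferase) were grown 5 days in phenol red-free medium with charcoal-stripped FBS, then exposed 22 h at 37C to compounds plus 0.1 nM (final) 17beta-estradiol; ONE-Glo luminescence read-out.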

[17] = qHTS assay to identify small molecule phospholipidosis (PLD) inducers (AID 1259344; active = well fitted curve in the direction sought with a large enough effect; an effect the other way counts as inactive or inconclusive)
Outline: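 HepG2 cells, 900/well, treated with compound plus LipidTOX Red for 24 h at 37 C; amiodarone positive and DMSO negative controls. Fixed with paraformaldehyde/Hoechst, then high-content imaging scored LipidTOX pit count and integrated intensity per well and per cell.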

[18] = biological target: Estrogen receptor beta (Homo sapiens) (UniProt Q92731); test: qHTS assay to identify small molecule agonists of the estrogen receptor beta (ER-beta) signaling pathway (AID 1259377; active = well fitted activation curve with a large enough effect in the signal ratio in the repeat runs, not every such curve was filed as active; the % refers to the signal ratio)
Chain of Estrogen receptor beta (Homo sapiens) (Q92731 whole entry, looked up): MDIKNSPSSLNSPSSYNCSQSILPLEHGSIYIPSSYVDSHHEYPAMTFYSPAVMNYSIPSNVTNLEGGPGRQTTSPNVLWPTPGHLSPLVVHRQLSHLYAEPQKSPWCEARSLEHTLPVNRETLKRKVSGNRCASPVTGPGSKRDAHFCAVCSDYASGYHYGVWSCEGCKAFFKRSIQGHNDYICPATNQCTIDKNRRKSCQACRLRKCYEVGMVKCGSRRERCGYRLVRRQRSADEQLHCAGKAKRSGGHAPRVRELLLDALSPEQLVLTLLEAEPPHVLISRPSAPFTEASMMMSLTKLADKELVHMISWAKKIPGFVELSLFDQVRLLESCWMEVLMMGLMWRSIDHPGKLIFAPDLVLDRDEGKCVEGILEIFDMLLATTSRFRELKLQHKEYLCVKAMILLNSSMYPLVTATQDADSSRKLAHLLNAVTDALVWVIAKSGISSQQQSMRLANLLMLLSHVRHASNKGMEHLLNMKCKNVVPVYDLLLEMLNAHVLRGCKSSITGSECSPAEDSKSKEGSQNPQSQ
Outline: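 Read-out: beta-lactamase FRET fluorescence. Cell line: ER-beta-UAS-bla HEK293T in 2% charcoal-stripped FBS. Exposure: 16 hr at 37C. Substrate step: 2 h at room temperature.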

[19] = biological target: Estrogen receptor beta (Homo sapiens) (UniProt Q92731); test: qHTS assay to identify small molecule antagonists of the estrogen receptor beta (ER-beta) signaling pathway (AID 1259378; active = well fitted inhibition curve with a large enough effect in the signal ratio in the repeat runs, not every such curve was filed as active; the % refers to the signal ratio)
Outline: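 ER-beta-UAS-bla HEK293T cells in 2% charcoal-stripped FBS medium treated with compound plus 1nM final 17-beta-estradiol for 16 hr at 37C. Beta-lactamase reporter read by FRET substrate fluorescence after 2 hours at room temperature.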

Measured: Potency

CCCCC(CC)COC(=O)CS (stereo not drawn)
inactive: [1] | [2] | [3] | [4] | [5] | [6] | [7] | [8] | [9] | [10] | [11] | [12] | [13] | [14]

CN(C)CCC(c1ccc(Cl)cc1)c1ccccn1 (stereo not drawn)
inactive: [1] | [2] | [3] | [4] | [5] | [6] | [7] | [8] | [9] | [15] | [13]
active: [11] 68.7 µM | [12] 24.4 µM and 17.2 µM | [14] 48.7 µM
61.3 µM (active) and inactive: [10]

O=C(O)c1cc(=O)c2c(OCC(O)COc3cccc4oc(C(=O)O)cc(=O)c34)cccc2o1
inactive: [1] | [2] | [3] | [4] | [5] | [6] | [7] | [16] | [17] | [8] | [9] | [10] | [11] | [12] | [18] | [19] | [13] | [14]

CC(c1cc2ccccc2s1)N(O)C(N)=O (stereo not drawn)
inactive: [1] | [2] | [3] | [5] | [6] | [7] | [16] | [17] | [8] | [9] | [10] | [11] | [15] | [12] | [18] | [19] | [13] | [14]

OC[C@H]1O[C@@](CO)(O[C@H]2O[C@H](CO)[C@@H](O)[C@H](O)[C@H]2O)[C@@H](O)[C@@H]1O
inactive: [3] | [5] | [6] | [7] | [16] | [17] | [8] | [9] | [10] | [11] | [15] | [12] | [18] | [19] | [13] | [14]

Fc1ccc(Br)cc1
inactive: [1] | [2] | [3] | [5] | [6] | [7] | [16] | [8] | [9] | [10] | [11] | [12] | [13] | [14]

CC(=O)Nc1ccccc1
inactive: [1] | [2] | [3] | [5] | [6] | [7] | [16] | [17] | [8] | [9] | [10] | [11] | [15] | [12] | [18] | [19] | [13] | [14]
